# From PubChem BioAssay (Tox21)
# Inconclusive results are not listed. Where a call stands in place of a potency, no number is given. A number with no mark means an inactive call. Calls of active or inactive are those of the source. Unless noted, calls follow the shape of the full dose curve.
# Biological target: Estrogen receptor (Homo sapiens) (UniProt P03372)
# Assay: qHTS assay to identify small molecule agonists of the estrogen receptor alpha (ER-alpha) signaling pathway (AID 743075);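 also: HEK293 GripTite cells with ER-alpha and UAS-driven beta-lactamase reporter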
# Conditions: HEK293 ER-alpha-UAS-bla, beta-lactamase FRET ratio, 18 h; series mostly up to 70.1 µM
# Estrogen receptor (Homo sapiens), sequence (P03372 whole entry, looked up): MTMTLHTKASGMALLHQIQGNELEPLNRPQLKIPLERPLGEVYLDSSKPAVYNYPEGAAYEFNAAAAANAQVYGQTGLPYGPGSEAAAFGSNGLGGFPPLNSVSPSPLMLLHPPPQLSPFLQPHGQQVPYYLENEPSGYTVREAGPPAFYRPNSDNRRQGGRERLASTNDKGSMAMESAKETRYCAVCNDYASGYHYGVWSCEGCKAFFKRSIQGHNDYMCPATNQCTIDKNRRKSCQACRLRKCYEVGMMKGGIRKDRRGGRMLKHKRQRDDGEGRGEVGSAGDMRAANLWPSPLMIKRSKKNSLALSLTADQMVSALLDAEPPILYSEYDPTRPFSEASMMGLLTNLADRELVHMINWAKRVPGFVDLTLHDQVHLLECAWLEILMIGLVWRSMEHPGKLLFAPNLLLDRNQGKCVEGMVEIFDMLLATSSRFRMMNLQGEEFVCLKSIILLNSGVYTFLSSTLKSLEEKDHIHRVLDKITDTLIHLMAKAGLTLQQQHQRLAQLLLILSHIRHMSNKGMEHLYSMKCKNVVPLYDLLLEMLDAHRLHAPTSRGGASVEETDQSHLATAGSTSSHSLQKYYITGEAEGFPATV
SMILES,Potency,activation
CCC(C)(C)C,inactive,–
CC(C)(O)c1ccc(C(C)(C)O)cc1,inactive,–
O=C(O)Cc1c(Cl)ccc(Cl)c1Cl,inactive,–
C[Si](C)(C)O[Si](O)(O)O,inactive,–
CC/C=C\CCCCCCCCCCOC(C)=O,inactive,–
CCO[Si](CC(C)C)(OCC)OCC,inactive,–
C=CCOC(=O)CCCCCCCC,inactive,–
COc1cc2nc(N3CCN(C(=O)C4CCCO4)CC3)nc(N)c2cc1OC (stereo unspecified),inactive,–
Nc1nc(Cl)cc(Cl)n1,inactive,–
CN1CCN(C(=O)C2CCCCC2)CC1,inactive,–
CCCC(=O)CC,inactive,–
O=P(O)(O)C(O)(Cc1cccnc1)P(=O)(O)O,inactive,–
CN(C)c1cc(NC(=O)CNC(C)(C)C)c(O)c2c1C[C@H]1C[C@H]3[C@H](N(C)C)C(=O)C(C(N)=O)=C(O)[C@@]3(O)C(=O)C1=C2O,inactive,–
CC(O)CCCCn1c(=O)c2c(ncn2C)n(C)c1=O (stereo unspecified),inactive,–
c1coc(Cn2cccc2)c1,inactive,–
Nc1cc(S(=O)(=O)O)ccc1O,inactive,–
O=C(O)Cc1ccccc1Oc1ccc(Cl)cc1Cl,inactive,–
CC(=O)OC1CCC(C(C)(C)C)CC1 (stereo unspecified),inactive,–
CN(C)CCCN(C)C,–,-1.03% [at 6.71 µM]
CCCCN(CCCC)CCCCCCN(CCCC)CCCC,inactive,–
CCOC(=O)c1ccc(N(C)C)cc1,inactive,–
Cc1ccccc1OCC(=O)O,inactive,–
C/C=C(\C)C(=O)OC/C=C(\C)CCC=C(C)C,inactive,–
CC(C)(C)C(=O)CCc1ccc(Cl)cc1,inactive,–
CCC(=O)OCCOc1ccccc1,inactive,–
CSC(=O)c1cccc2nnsc12,inactive,–
C/C=C(\C)C=O,inactive,–
CCCCCCCCCCCBr,inactive,–

# Biological target: Estrogen receptor (Homo sapiens) (UniProt P03372)
# Assay: qHTS assay to identify small molecule agonists of the estrogen receptor alpha (ER-alpha) signaling pathway using the BG1 cell line (AID 743079; active = well fitted activation curve with a large enough effect in the repeat runs; also: nearly all actives have a fitted effect of over 20% in size; also: potency is read from the fitted curve at half-maximal effect)
# Conditions: BG1Luc4E2 cells, ERE-luciferase agonist, 22 h; series mostly up to 70.3 µM
SMILES,Potency,activation
CCC(C)(C)C,inactive,–
CC(C)(O)c1ccc(C(C)(C)O)cc1,inactive,–
O=C(O)Cc1c(Cl)ccc(Cl)c1Cl,inactive,–
C[Si](C)(C)O[Si](O)(O)O,inactive,–
CC/C=C\CCCCCCCCCCOC(C)=O,inactive,–
CCO[Si](CC(C)C)(OCC)OCC,inactive,–
C=CCOC(=O)CCCCCCCC,inactive,–
COc1cc2nc(N3CCN(C(=O)C4CCCO4)CC3)nc(N)c2cc1OC (stereo unspecified),inactive,–
Nc1nc(Cl)cc(Cl)n1,inactive,–
CN1CCN(C(=O)C2CCCCC2)CC1,inactive,–
CCCC(=O)CC,28.1 µM (active),–
O=P(O)(O)C(O)(Cc1cccnc1)P(=O)(O)O,inactive,–
CN(C)c1cc(NC(=O)CNC(C)(C)C)c(O)c2c1C[C@H]1C[C@H]3[C@H](N(C)C)C(=O)C(C(N)=O)=C(O)[C@@]3(O)C(=O)C1=C2O,inactive,–
CC(O)CCCCn1c(=O)c2c(ncn2C)n(C)c1=O (stereo unspecified),inactive,–
c1coc(Cn2cccc2)c1,inactive,–
Nc1cc(S(=O)(=O)O)ccc1O,inactive,–
O=C(O)Cc1ccccc1Oc1ccc(Cl)cc1Cl,inactive,–
CC(=O)OC1CCC(C(C)(C)C)CC1 (stereo unspecified),inactive,–
CN(C)CCCN(C)C,–,-6.84% [at 8.47 µM]
CCCCN(CCCC)CCCCCCN(CCCC)CCCC,inactive,–
CCOC(=O)c1ccc(N(C)C)cc1,54.5 µM (active),–
Cc1ccccc1OCC(=O)O,inactive,–
C/C=C(\C)C(=O)OC/C=C(\C)CCC=C(C)C,inactive,–
CC(C)(C)C(=O)CCc1ccc(Cl)cc1,inactive,–
CCC(=O)OCCOc1ccccc1,inactive,–
CSC(=O)c1cccc2nnsc12,inactive,–
C/C=C(\C)C=O,inactive,–
CCCCCCCCCCCBr,inactive,–
